# HCV NS3h FP: HCV NS3 helicase inhibitors, primary screen, biochemical, fluorescence polarization, ChemBridge library | AID 687043, 2013 | inhibition, % at 100 µM | 16,000 tested, 1.6% active | NS3h Cy5-dT15 DNA binding | Hepatitis C virus NS3 helicase;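 active = inhibition above the average over every tested compound plus 3 SD, cut at about 40% in these data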
# Cy5 interf NS3h: Cy5 fluorescence quenchers or enhancers, artefact control for HCV NS3 helicase inhibitor project, biochemical, ChemBridge library, Cy5 readout; 16,000 tested, 6% active; fluorescence interference ratio at 100 µM; Cy5-dT15 DNA with NS3h, fluorescence interference; actives lie on both sides; signal over control mean, under 1 quenches; AID 720488, 2013;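 active = compound fluorescence over control fluorescence at most 0.8, a quencher, or at least a set upper limit, an enhancer; inactive = ratio between 0.8 and the set upper limit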
# An asterisk follows results filed as active. A selection: hits, their analogues and other compounds. The true share with any hit is near 6.9%.
SMILES,HCV NS3h FP,Cy5 interf NS3h
CCOc1ccc2nc(SCC(=O)NC(C)c3ccccc3)sc2c1 (stereo not given),6,1
COCCNC(=O)c1ccc(CN(c2ccccc2)S(C)(=O)=O)cc1,18,0.72*
Cc1ccc(OCC(=O)Nc2ccc(O)c(-c3nc4cc(C)c(C)cc4o3)c2)cc1C,15,1.1
O=C(NC(=S)Nc1ccc(-c2nc3ncccc3o2)cc1)c1ccco1,-1,1.1
COc1cc(OC)c([N+](=O)[O-])cc1C=O,9,0.65*
COc1ccc(Cc2nnc(NC(=O)Nc3ccccc3)s2)cc1,7,1
CCc1ccc(S(=O)(=O)Nc2cc3c(C(=O)O)c(C)oc3c3ccccc23)cc1,-18,0.72*
Cc1cc(C)cc(N2C(=O)NC(=O)/C(=C\c3ccccc3C)C2=O)c1,-11,1.1
O=C(O)CCCC(=O)OCc1ccco1,48*,1
CCOC(=O)C(Cc1cccc([N+](=O)[O-])c1)SC#N (stereo not given),13,1
CC(=O)Oc1ccc(-c2cccc(C(=O)NCc3ccccc3)c2)cc1,29,0.81
COc1cc(OC)c(C=C2C(=O)N(C)C(=O)N(C)C2=O)cc1Br,18,1
O=C(COc1ccccc1Cl)NNC(=O)c1ccccc1I,12,1
COC(=O)c1cc(NC(=O)c2cccc(OCc3ccccc3)c2)cc(C(=O)OC)c1,3,1.2*
CCOC(=O)c1c(NC(=O)/C=C\C(=O)O)sc(C(=O)Nc2ccccc2)c1C,19,0.94
COCC(=O)Nc1nc2ccccc2s1,-2,0.67*
CCOc1ccc(NC(=S)NC(=O)/C=C/c2ccc(C)cc2)c([N+](=O)[O-])c1,12,0.93
COc1cccc(NC(=NS(=O)(=O)c2ccc(C)cc2)Nc2nc(C)cc(C)n2)c1,7,1.1
Cc1ccc([N+](=O)[O-])cc1NC(=O)COc1ccc(C(C)(C)C)cc1,8,0.97
COc1ccc(CCNC(=O)C(=O)NCCCOC(C)C)cc1,6,1.1
COc1ccc(CNS(=O)(=O)c2ccc(C)cc2)cc1,7,0.99
CC(C)(C)NC(=O)c1cc2nc(-c3ccccc3)cc(C(F)(F)F)n2n1,1,0.57*
O=C(Nc1ccccc1F)c1ccc2nccnc2c1,-1,1
O=C(c1cc(Cl)ccc1Cl)N1CCN(c2ccccc2)CC1,5,0.61*
CC(C)(C)c1ccc(OCCn2cc(/C=C3/SC(=S)NC3=O)c3ccccc32)cc1,-1,1
SMILES,HCV NS3h FP,Cy5 interf NS3h
COc1ccccc1CN1CCN(S(C)(=O)=O)CC1,5,0.77*
CCN(CC)c1ccc(N2C(=O)/C(=C\c3ccc(C)o3)SC2=S)cc1,6,1
COC(=O)CN1C(=O)/C(=C/c2cc(OC)ccc2OC)SC1=S,10,1
CC(c1ccccc1)N1C(=O)C(=Cc2c(NCC3CCCO3)nc3ccccn3c2=O)SC1=S (stereo not given),14,0.88
[O-][n+]1cc(O)c(Br)c2ccccc21,11,0.7*
COC(=O)c1ccc(C(=O)OC)c(NC(=O)c2c(Cl)cccc2Cl)c1,19,1.1
COc1ccc(-c2cc(C(F)(F)F)n3nc(C(=O)NCCCn4ccnc4)c(Cl)c3n2)cc1,2,0.68*
O=C(O)C1C2C=CC(C3CC23)C1C(=O)Nc1ccc(F)cc1 (stereo not given),-12,0.69*
O=C1C(=O)N(Cc2ccc(F)cc2)c2ccc(Br)cc21,3,0.93
Cc1cc([N+](=O)[O-])ccc1-c1cc2ccccc2oc1=O,18,0.69*
COc1ccc(-c2cc(C(F)(F)F)n3nc(C(=O)Nc4ccccc4C(F)(F)F)cc3n2)cc1,4,1.1
O=C1C(=O)N(c2cccnc2)C(c2ccccc2)C1=C(O)c1ccc(Cl)cc1 (stereo not given),-19,1
COc1ccc(S(=O)(=O)N2CCN(C(=O)c3cccc(F)c3)CC2)cc1,3,1
O=C(N/N=C\c1ccc(O)c([N+](=O)[O-])c1)/C(=C\c1ccc2c(c1)OCO2)NC(=O)c1ccccc1,5,1
COc1ccc(/C=C2/SC(=S)N(CCCC(=O)OCCN(C)C)C2=O)cc1,4,0.8*
CCc1ccc(NC(=O)CSc2nnc(-c3ccco3)n2-c2ccccc2)cc1,-4,0.8*
CN(C)/C=N\n1cnc2scc(-c3ccc(Cl)cc3)c2c1=O,7,1
CCC1=NN(C(=O)c2cccc(C)c2O)C(O)(c2ccc(Br)cc2)C1 (stereo not given),-6,0.77*
COCCCN1C(=O)/C(=C/c2ccc(N(C)C)cc2)SC1=S,31,1
COc1ccc(/C=C2/N=C(c3ccc(Br)cc3)OC2=O)cc1,12,1.2*
O=C1C(=O)N(c2nccs2)C(c2cccc(Cl)c2)C1=C(O)c1ccc(Cl)cc1 (stereo not given),10,0.85
CCOc1ccccc1N1C(=O)NC(=O)/C(=C/C=C/c2ccco2)C1=O,43*,1.2
COc1cc(C2Nc3ccccc3C(=O)N2c2ccc(Cl)cc2)ccc1O (stereo not given),12,0.96
COc1c(Cl)cc(C(=O)Nc2cc(Cl)cc(Cl)c2)cc1Cl,4,1.2
COc1ccc(Cl)cc1C(=O)Nc1ccccc1I,14,1
SMILES,HCV NS3h FP,Cy5 interf NS3h
COc1ccc(C2C3=C(CC(C)(C)CC3=O)OC3=C2C(=O)CC(C)(C)C3)cc1Br,16,0.89
Cc1ccc(CNC(=O)C(=O)NC(C)C)cc1,12,1.1
O=C(CSc1nnc(-c2ccc(Br)cc2)o1)NCc1ccccc1,9,1
O=C(Nc1ccc(Br)cc1)NS(=O)(=O)c1ccccc1Cl,2,0.94
CC(NC(=O)NC(=O)c1cccc([N+](=O)[O-])c1)C1CC1 (stereo not given),10,0.64*
C=CCNC(=S)NC(=O)/C=C/c1ccco1,9,0.97
Cc1cc(C)nc(N=C(N)Nc2ccc(Cl)cc2C(=O)c2ccccc2)n1,1,0.79*
COc1ccccc1NC(=O)CSc1ccc(Cl)cc1Cl,9,0.86
CCOC(=O)c1ccc(N2NC(=O)/C(=C/c3ccc(O)c(OCC)c3)C2=O)cc1,2,0.73*
CCc1ccc(S(=O)(=O)Nc2cc(Br)c(O)c3ccccc23)cc1,4,0.98
O=C(/C=C/c1ccc2c(c1)OCO2)N1CCC(CN2C(=O)c3cccc4cccc(c34)C2=O)CC1,20,0.96
COc1ccc2c(-c3ccccc3)cc(=O)[nH]c2c1,2,0.98
CC(=O)N1C(=O)/C(=C2/SC(=Nc3ccc(Br)cc3)NC2=O)c2ccccc21,10,1.2*
COc1ccc(C2=N/C(=C/c3ccc([N+](=O)[O-])cc3)C(=O)N2c2ccc(O)cc2)cc1,16,0.79*
CCSc1nnc(NC(=O)c2ccc(Br)o2)s1,10,0.77*
Cc1ccc(C(=O)O/N=C(/N)c2ccccn2)cc1[N+](=O)[O-],7,1
CCOC(=O)C1=C(C)N=c2s/c(=C\c3ccc([N+](=O)[O-])o3)c(=O)n2C1c1ccc(C)cc1 (stereo not given),13,0.75*
COc1ccc(S(=O)(=O)N(CC(=O)Nc2cccc3ccccc23)c2ccc(C)cc2)cc1OC,28,0.68*
O=C1CSC(=O)N1CCN1C(=O)S/C(=C\c2ccccc2O)C1=O,1,1.1
Cc1nn(CC(=O)Nc2sc(C)c(C)c2C(N)=O)c(C)c1[N+](=O)[O-],12,1.1
CCOC(=O)C1=C(C)N=c2s/c(=C\c3ccc(N(C)C)o3)c(=O)n2C1c1ccc(OCC)cc1 (stereo not given),1,0.8*
COC(=O)c1ccc(/C=c2\sc3nc(-c4ccc(C)cc4)nn3c2=O)cc1,16,0.97
Cc1ccccc1OCCOc1ccc(/C=c2\sc3nc4ccccc4n3c2=O)cc1,13,1.1
O=[N+]([O-])c1ccc(Cl)cc1NCCc1ccccc1,18,0.79*
